# Assay outcomes deposited in PubChem BioAssay by The Scripps Research Institute Molecular Screening Center.
# PLC-gamma1 inh: PLC-gamma1 enzyme inhibitors, primary screen, biochemical, fluorescence, purified enzyme | 1-phosphatidylinositol 4,5-bisphosphate phosphodiesterase gamma-1 (Homo sapiens), P19174 | fluorogenic substrate | inhibition, % at 12.2 µM | 370,000 tested, 0.84% active; in the data active = inhibition above about 9.5%
# ADAM10 inh: human ADAM10 inhibitors, primary screen, biochemical, QFRET, HTS. Disintegrin and metalloproteinase domain-containing protein 10 (Homo sapiens), O14672. recombinant ADAM10, EDANS/DABCYL FRET peptide cleavage, 3 h. inhibition, % at 7 µM. 370,000 tested, 0.62% active;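 active = inhibition above a per-campaign cutoff equal to the mean of compounds falling between control-based bounds plus 3 SD, cut at about 20% in these data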;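 note: 0% = DMSO wells while the 100% control is not disclosed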
# PLCb3 inh: human PLC-beta3 inhibitors, primary screen, biochemical, fluorescence | 1-phosphatidylinositol 4,5-bisphosphate phosphodiesterase beta-3 (Homo sapiens), Q01970 | Purified PLC-beta3, fluorogenic substrate | inhibition, % at 12.2 µM | 370,000 tested, 0.18% active | AID 720704, 2013;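 note: 0% = median of compound wells on plate and 100% = full blocker control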
# proKLK7 act: proKLK7 zymogen activators, primary screen, biochemical, fluorescence intensity. purified proKLK7, EDANS-DABCYL substrate fluorescence; 100% is mature enzyme control, 0% vehicle. Kallikrein-7 (Homo sapiens), P49862. AID 652039, 2013. 370,000 tested, 0.9% active. activation, % at 7 µM;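 active = activation above the mean of all tested compounds plus 3 SD, computed per campaign excluding outliers beyond control limits, cut at about 13% in these data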
# Target sequence (P49862 whole entry, looked up): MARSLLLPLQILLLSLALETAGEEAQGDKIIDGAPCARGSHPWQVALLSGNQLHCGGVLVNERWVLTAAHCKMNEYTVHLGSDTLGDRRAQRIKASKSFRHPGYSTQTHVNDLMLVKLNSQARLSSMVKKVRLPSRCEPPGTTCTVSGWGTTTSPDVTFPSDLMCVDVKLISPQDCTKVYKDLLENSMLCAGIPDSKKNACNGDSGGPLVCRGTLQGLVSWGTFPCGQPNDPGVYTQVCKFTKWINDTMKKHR
# ADAM17 inh: ADAM17 inhibitors, primary screen, biochemical, QFRET; Disintegrin and metalloproteinase domain-containing protein 17 (Homo sapiens), P78536; recombinant ADAM17, EDANS/DABCYL FRET peptide cleavage; inhibition, % at 6.95 µM; 370,000 tested, 0.83% active; AID 720648, 2013;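 active = inhibition above the mean of compounds lying between control limits plus 3 SD, set per campaign, cut at about 8.5% in these data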;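 note: 0% = DMSO-only wells as the low control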
# PLCgamma1 ctr: PLC-gamma1 enzyme inhibitors, counter-screen for PLC-beta3 inhibitor project, biochemical, fluorescence; 3,300 tested, 3.1% active; shares compounds with PLC-gamma1 inh; AID 743258, 2014; purified PLC-gamma1, fluorogenic substrate; inhibition, % at 12.3 µM; in the data active = inhibition above about 9.5%
# PLCbeta3 conf: PLC-beta3 inhibitor confirmation, biochemical, fluorescence, purified enzyme. 3,300 tested, 1% active. inhibition, % at 12.3 µM. shares compounds with PLC-gamma1 inh. fluorogenic substrate fluorescence
# Active calls of the source: *; i = inactive; . = no result shown. The list is not random: actives were taken first. Their share in the collection is about 2.9%. Cut-off read from the data, not from the text of the source, unless noted: active = inhibition above about 11%; inactive = the rest.
SMILES,PLC-gamma1 inh,ADAM10 inh,PLCb3 inh,proKLK7 act,ADAM17 inh,PLCgamma1 ctr,PLCbeta3 conf
CCOc1ccc2nc(C)cc(Nc3cccc([N+](=O)[O-])c3)c2c1,11*,9,8,6,7,-2,-1
Cc1cc(OCc2nn[nH]n2)c2c(C)c(CC(=O)O)c(=O)oc2c1,-377,i,-461,12,-234,.,.
Cc1cc(NC(=O)CC#N)n(-c2ccccc2)n1,1,3,-2,0,-2,.,.
CCOC(=O)Nc1ccc2c(c1)N(C(=O)CCN(C)C)c1ccccc1CC2,4,-4,-2,-1,2,.,.
O=C(O)Cc1cccc2ccccc12,-1,0,0,0,-3,.,.
Nc1nc(=O)n([C@@H]2CS[C@H](CO)O2)cc1F,14*,7,14*,0,0,-1,-1
O=C1c2ccccc2/C(=C\c2ccc(Br)nc2)N1c1ccccc1,-19,-19,-28,0,-5,.,.
COc1ccc(NC(=O)COC(=O)Cc2c[nH]c3ccccc23)cc1Cl,-1,-10,-6,0,-1,.,.
O=C(NCCCN1CCCC1=O)c1cccc(NS(=O)(=O)c2ccccc2)c1,0,-3,-1,0,-3,.,.
O=C(NCc1ccccc1)c1n[nH]nc1-c1ccccc1O,17*,9,-7,-1,-5,16*,-6
O=[N+]([O-])c1ccc(N2CCN(Cc3ccc([N+](=O)[O-])o3)CC2)cc1,9.8*,4,0,0,8,1,2
CC1CCCN(Cc2c(O)ccc3c(=O)c(-c4ccc(Cl)cc4)coc23)C1 (stereo unspecified),-227,-202,-368,-1,-92,.,.
CC(=O)c1ccc(OC(C)C)c(CSC(=N)N)c1,12*,7,12*,0,-2,-5,0
O=C1c2cccnc2C(=O)N1c1ccccc1-c1ccccc1,12*,-1,-2,0,-2,-4,-4
Nc1ccc(C(=O)N/N=C\C=C\c2cccc([N+](=O)[O-])c2)cc1,15*,17,16*,0,6,-17,2
CCOc1cccc(CN2CCCC(C(=O)Nc3ccc(-c4ccn[nH]4)cc3)C2)c1O (stereo unspecified),4,1,6,1,1,.,.
COc1ccc(N2CC(C(=O)N[C@@H](C)C(=O)NCc3ccccc3OC)CC2=O)cc1 (stereo partly specified),9.8*,-5,-12,0,-1,-1,1
COc1ccc(NC(=O)CSc2ccc(-c3ccccn3)nn2)cc1OC,1,-11,-3,0,-1,.,.
CCOC(=O)[C@]12CCCCC/C=C\1N(CCc1ccc(Cl)cc1)C(=O)[C@H]2CC(=O)NCc1cccs1,2,9,2,1,4,.,.
CNc1cncc(-c2cc(C)c(O)c(C)c2)n1,-34,-186,-43,2,-47,.,.
COc1ccc(/C=N/n2c(-c3n[nH]c4c3CCC4)n[nH]c2=S)cc1OC,2,4,9,0,8,.,.
COc1ccccc1CNC(=O)C/C(C)=N/NC(=O)Cc1ccc(OC)c(OC)c1,-1,4,1,0,-1,.,.
O=C(Cc1ccccc1Cl)NCCN1C(=O)C2C3C=CC(C3)C2C1=O (stereo unspecified),9.9*,-10,1,0,-5,0,0
O=C(N/C(=C\c1cccc([N+](=O)[O-])c1)C(=O)N1CCOCC1)c1cccc(Br)c1,-4,8,-8,0,-1,.,.
O=C1C(=C(I)I)c2ccccc2-c2ccccc21,34*,-14,-12,-3,-3,39*,-2
COc1ccc(C(=O)Nc2ccc(S(=O)(=O)N3CCCCC3C)cc2)c(OC)c1OC (stereo unspecified),10*,10,12*,0,6,3,-1
